About 79,000 compounds went through this panel and 15% of them were active in at least one assay; those are over-represented in the sample as a whole. Unmarked numbers belong to inactive results. Activity calls are given as the source filed them. Rule as the data show it: active = growth inhibition above about 70%; inactive = the rest.

This test is described as follows: NCI Yeast Anticancer Drug Screen. Data for the rad50 strain (AID 155).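 Also: 0% = growth of vehicle-only cultures of the same strain.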 The note with it: S. cerevisiae rad50 strain growth inhibition; at 50.0 µM; active compounds read high. On the procedure:
Growth inhibition of yeast strains with defined genetic alterations is measured as a screen for potential anti-cancer activity. Selected strains with alterations in DNA damage repair or cell cycle control were exposed to compounds and growth inhibition was measured relative to vehicle treated controls. The strain used in this assay is rad50
For `CCOC(=O)c1cn(Cc2ccccc2)c(=O)n1Cc1ccccc1`, the growth inhibition was 36%. As to `CC(O)c1ccc2c(c1)Nc1ccccc1S2` (stereo not given), the growth inhibition is -6.95%.

On to `CCOc1ccc(N(O)C(C)=O)cc1`, for which the growth inhibition was 1.9%. For the compound `O=S(=O)(O)c1ccc2cc(O)ccc2c1`, the growth inhibition is 35.7%. As for `C/C(NN(C)C)=C(\C#N)C(=O)/C=C/c1cccs1`, the figure is 25.2%; as for `Nc1cccc(Br)n1`, 16.1%. As to `OCC1OC(n2ncc3c(Nc4ccccc4)ncnc32)C(O)C1O` (stereo not given), the growth inhibition was 17.1%.

For the compound `CCOC(=O)CCCCCCCCC(=O)Nc1ccc(-n2[nH]c(=O)cc2C)cc1`, the growth inhibition is -2.6%. For `N#CC(NCCCNC(C#N)c1ccccc1)c1ccccc1` (stereo not given), the growth inhibition is -1%. In the case of `CNC(=S)N/N=C(C)\C=N/Nc1ccc(Br)cc1`, the growth inhibition is 46.4%. As to `CCCCC1(CC)COC2(CCCC2)OC1`, the growth inhibition is 18.6%. Turning to `ClC1(c2ccccc2)c2ccccc2C(Cl)(c2ccccc2)c2ccccc21` (stereo not given), the growth inhibition was 17.9%.

Take `COC(=O)/C(=C\c1ccc(N(CCC#N)CCC#N)cc1)NC(=O)c1cc([N+](=O)[O-])ccc1Cl`: the growth inhibition was -0.55%. As for `O=C(Nc1cc(Cl)c(Cl)cc1Cl)Nc1cc(Cl)ccc1Oc1ccc(Cl)cc1S(=O)(=O)O`, the figure is 98% (active); as for `COc1ccc(-c2cc(-c3ccccc3)n(C3OC(COC(C)=O)C(OC(C)=O)C(OC(C)=O)C3OC(C)=O)c(=S)c2C#N)cc1` (stereo not given), 5%; as for `O=C1C(Cl)C(c2cccc(O)c2)N1n1cnc2ccccc2c1=O` (stereo not given), -25.1%. As for `CC12CCCC(C(=O)O)(C1)[C@H](C(C)(C)C(=O)O)CC2` (stereo not given in full), the figure is -29.5%. As to `CCCC(=O)Nc1ccccc1OC`, the growth inhibition is 12.8%. As for `CN1C2C=CC(=O)C1C1C(=O)N(c3ccccc3)C(=O)C12` (stereo not given), the figure is 25.2%; as for `O=C(Cc1ccccc1)Nc1ccc(Br)cc1`, 6.15%; as for `COc1cc2c(cc1OC)C1c3cc(OC)c(OC)cc3CC(=O)N1CC2` (stereo not given), 17.6%. For `CCOC(=O)Nc1ccc([N+](=O)[O-])c2c1C(=O)c1ccccc1-2`, the growth inhibition is -9.55%. Regarding `COc1ccc2[nH]c3c4c(ccc3c2c1)C(=O)C=CC4=O`, the growth inhibition was 19.8%. For the compound `C[N+](C)(CCNCC(N)=O)CC(N)=O`, the growth inhibition is -17.6%.

Consider `Cc1cc(Cl)ccc1OC(=O)NC1CCCCC1`, for which the growth inhibition was -2.5%. With `O=c1c2cccnc2[nH]c2ccc3[nH]ncc3c12`, the growth inhibition was -17.2%.

In the case of `C=C(CCCCCCCCC)CC(=O)SCCNC(=O)CCNC(=O)C(O)C(C)(C)COP(=O)(O)OP(=O)(O)OCC1OC(n2cnc3c(N)ncnc32)C(O)C1OP(=O)(O)O` (stereo not given), the growth inhibition is -7.95%. As for `CCCCCCC(C)CC1=C(O)c2ccccc2C(=O)C1=O` (stereo not given), the figure is -18.5%; as for `COc1cc(Cc2cc(OC)c(OC)c(OC)c2)ccc1O`, -23.4%.

For `CC1OC2CC(O)C1(O)C1=C2C(O)=C(C(N)=O)C(=N)C1=O` (stereo not given), the growth inhibition is 12.3%. Take `CN(C)CC(=O)N1CCc2c([nH]c3ccccc23)C1c1cccnc1` (stereo not given): the growth inhibition was -44.9%. As for `CCCOC(=O)CC(=O)OCC`, the figure is 6%; as for `CC(=O)Nc1ccc2oc(=O)ccc2c1`, -19.2%; as for `C1=C(c2ccccc2)CCCC1`, 17.1%. As for `COC(=O)C(=O)C(C(=O)C(=O)Nc1cc(C)ccc1C)c1nc2ccccc2[nH]c1=O` (stereo not given), the figure is 13%. As for `COC1(C)CNc2ccccc2C(=O)N1` (stereo not given), the growth inhibition was 6.65%.

As to `CCOC(=O)c1ccc(NCc2ccc3oc(=O)c(-c4ccccc4)nc3c2)cc1`, the growth inhibition is -14.7%. For the compound `Cc1cc(Br)ccc1NC1=CC(=O)C(=O)c2ccccc21`, the growth inhibition is 9.95%.

As for `COc1cc(-c2c(C)oc(C)c2C(C)=O)ccc1OCc1ccccc1`, the growth inhibition is 9.6%. For the compound `COC(=O)c1nsc(OC)c1Cl`, the growth inhibition was 22.1%.
